In PubChem BioAssay (NCI):
This is part of a sample that, as a whole, favours compounds with a hit. Of some 79,000 tested, about 15% had one in any assay. Values without a mark were called inactive. Active and inactive are the calls of the source. Rule as the data show it: active = growth inhibition above about 70%; inactive = the rest.

Experiments:
[1] = NCI Yeast Anticancer Drug Screen. Data for the rad50 strain (AID 155);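 also: 0% = growth of vehicle-only cultures of the same strain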; details: S. cerevisiae rad50 strain growth inhibition; at 50.0 µM; hits give high values
In short: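 Relative growth inhibition (compound vs vehicle) was measured in yeast with a defined repair-gene alteration.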

[2] = NCI Yeast Anticancer Drug Screen. Data for the mec2-1 strain (AID 157); details: S. cerevisiae mec2-1 strain, at 50.0 µM, hits give high values
In short: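 Yeast mec2-1 mutant treated with compound. Readout: growth inhibition vs vehicle controls.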

[3] = NCI Yeast Anticancer Drug Screen. Data for the sgs1 mgt1 strain (AID 161);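 also: 0% = growth of cultures given vehicle only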; details: S. cerevisiae sgs1 mgt1 strain, at 50.0 µM, hits give high values
In short: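 Mutant yeast exposed to compound; growth scored against vehicle-only wells.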

[4] = NCI Yeast Anticancer Drug Screen. Data for the cln2 rad14 strain (AID 165);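 also: 0% = growth equal to vehicle treated cultures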; details: S. cerevisiae cln2 rad14 strain, at 50.0 µM, hits give high values
In short: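 cln2 rad14 yeast strain; compound exposure; growth inhibition read vs vehicle controls.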

[5] = NCI Yeast Anticancer Drug Screen. Data for the bub3 strain (AID 167); details: S. cerevisiae bub3 mutant strain, at 50.0 µM, hits give high values
In short: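 Screening used yeast with an engineered genetic alteration affecting cell cycle control. Compound-exposed cultures were compared with vehicle cultures, and reduced growth was taken as inhibition.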

[6] = NCI Yeast Anticancer Drug Screen. Data for the mlh1 rad18 strain (AID 175); details: S. cerevisiae mlh1 rad18 strain growth inhibition; at 50.0 µM; hits give high values
In short: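 Yeast w/ defined DNA-repair lesions; compound exposure; growth vs vehicle controls → % inhibition.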

| SMILES | growth inhibition [1] | growth inhibition [2] | growth inhibition [3] | growth inhibition [4] | growth inhibition [5] | growth inhibition [6] |
| --- | --- | --- | --- | --- | --- | --- |
| N#CS[C@@H]1CCC[C@H]1O | -0.85% | -6.25% | -18.5% | -18% | 1.65% | -20.1% |
| Nc1ncc2[nH]c(I)nc2n1 | 16.9% | 19.9% | 0.65% | 0.7% | 40.2% | 26.4% |
| CC(=O)NCCc1ccc(OCc2ccccc2)cc1 | -7.15% | 2.25% | 3.7% | -51.5% | -19.4% | -1.45% |
| CC(=O)Oc1c(C)cc(C(=O)CO)cc1C | 34.7% | 15.4% | 27.7% | 6.75% | 14.4% | 31.8% |
| c1ccc(-c2c3ccccc3cc3c2ccc2ccccc23)cc1 | -13.4% | -12.2% | -3.95% | 9.25% | 19.5% | 0.55% |
| N#C/C(=C/N1CCNC1=S)C(N)=O | 4.95% | 5% | 9.5% | 23.9% | -2.8% | 12.4% |
| COC(=O)C(=O)C(C(=O)C=C(C)C)C(=O)C(=O)Nc1cc(C(F)(F)F)ccc1Cl (stereo unspecified) | -3% | -1.4% | 6% | -57.1% | 1.15% | -10.8% |
| CCOC(=O)c1sc2nc(-c3ccccc3)nn2c1CBr | 17.1% | 3.95% | 11.9% | 24.1% | 18.6% | 49.4% |
| O=C(O)CN1C(=O)/C(=C\c2ccc3ccccc3n2)SC1=S | 1.9% | 18.9% | 2.85% | -14.1% | 0.4% | 20.6% |
| CC(=O)Nc1nnc(S(C)(=O)=O)s1 | -29.6% | -29% | -55.6% | 7.25% | -36.9% | -33% |
| CC(=O)Oc1ccc(C2(OC(C)=O)c3ccccc3C(=O)c3ccccc32)cc1 | 11.5% | 9.9% | 34.4% | 34.1% | -8.5% | 31.8% |
| Cc1ccc(C(=O)N(C(C)C)C(C)C)cc1N=NN(C)C | -10% | -30.6% | -31.1% | 12.2% | -20.6% | -23.7% |
| CCOC(=O)NC(=O)CC#N | -5.5% | -29.8% | 13.4% | 5.05% | -4.2% | 10.7% |
| c1ccc2c(c1)CCc1ccccc1N2 | 1.65% | 13.8% | -28.9% | 6.45% | 15.1% | -3.4% |
| Cc1cccc(C(C)C)c1NC(=O)/C(Cc1c([N+](=O)[O-])cccc1[N+](=O)[O-])=N/NC(=O)CC#N | -0.15% | -3.6% | 13.8% | 11.2% | -23.2% | 4.8% |
| Cc1ccccc1C(c1ccccc1C)C(CC(=O)O)CC(=O)O | 11.7% | 14.2% | 10.6% | -102% | 5.05% | -2.6% |
| C=Nc1ccc([N+](=O)[O-])cc1 | 6.9% | 10.2% | -1.3% | 14.6% | -4.75% | 26.3% |
| O=C1c2cc(Cl)ccc2-c2ccc(Cl)cc21 | 2.75% | 2.85% | -4.85% | -11.8% | -1.2% | 1.05% |
| Ic1ccccc1/C=C/c1ccccn1 | 14.6% | 11.3% | 28.7% | -54.6% | 31.8% | -0.2% |
| CCOC(=O)Nc1cc(Cl)c2nnn(C(=O)OCC)c2n1 | 95.8% (active) | 98.2% (active) | 97.9% (active) | 90.7% (active) | 96.7% (active) | 97.6% (active) |
| COc1ccc(C(CC(=O)O)c2cc3c(cc2OC)OCO3)cc1 (stereo unspecified) | -4% | -9.85% | 3.8% | 0.25% | 1.1% | -1.75% |
